This is one part of the list. Inconclusive results are not listed. Active and inactive are the calls of the source.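 The calls were made as follows: active = fitted half-maximal concentration for signal loss at or below twice the highest dose tested, in every separate run (actives reach about 64 µM in these data); inconclusive = runs disagree, or flat partial signal loss, or poor fit; inactive = the rest.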
assay: DNA binders displacing acridine orange – biochemical, fluorescence polarization, cherry-pick, artefact control for RAD52 inhibitor project, dose response (AID 652128); conditions: Salmon sperm DNA/acridine orange FP displacement, DNA binding

| Structure (SMILES) | outcome | AC50 |
| --- | --- | --- |
| CN(C)CCN1CCN(c2cc(-c3cccc(Cl)c3)nc3ccnn23)CC1 | inactive | – |
| CN(C)CCNC(=O)c1cccc(-c2cnc3c(NC=O)cc(-c4cccc(C(F)(F)F)c4)cn23)c1 | inactive | – |
| CCC1CCCCN1CCCNC(=O)c1cc2c(Cl)nc3ccccc3c2s1 (configuration not stated) | – | 49 µM (active) |
| Cc1cccc(-c2nc3ccc(C(=O)NCCN4CCN(C)CC4)cc3nc2-c2cccc(C)c2)c1 | inactive | – |
| Cc1c(CCOC(=O)CC23CC4CC(CC(C)(C4)C2)C3)sc[n+]1Cc1ccc([N+](=O)[O-])cc1 | inactive | – |
| CCN1CCCC1CNC(=O)c1ccc2c(c1)NC(=O)/C(=C\c1ccccc1F)S2 (configuration not stated) | inactive | – |
| O=C(/C=C/c1cn(-c2ccccc2)nc1-c1ccc2c(c1)OCCO2)NCCCN1CCOCC1 | inactive | – |
| COC1=C(N2CCOCC2)C(=O)c2ccccc2C1=O | inactive | – |
| C[C@H]1CN([C@@H](C)CO)C(=O)CCCn2nncc2CO[C@@H]1CN(C)C(=O)Nc1ccc(N2CCN(C)CC2)cc1 | inactive | – |
| NCCCNC(=S)NCCCN(Cc1ccc(Cl)cc1)c1ccc(Br)cn1 | inactive | – |
| CCOCCCNC(=S)Nc1ccc2nc(N3CCN(CC)CC3)cc(C)c2c1 | inactive | – |
| Nc1ncc(CN2CCCC(C(=O)Nc3ccc(-c4ccco4)cc3)C2)cn1 (configuration not stated) | inactive | – |
| NCCCCCC(=O)N/N=C/c1ccc2nccnc2c1 | inactive | – |
| CN1CCN(CCCNC(=O)c2ccc(/C=C3\Oc4ccccc4N(Cc4ccc(Cl)cc4)C3=O)cc2)CC1 | inactive | – |
| Cc1ccc(C(=O)N/C(=C/c2ccc(-c3cccc([N+](=O)[O-])c3)o2)C(=O)NCCCN(C)C)cc1 | inactive | – |
| COc1cccc(CNc2nc(NCc3cccs3)nc3ccsc23)c1 | inactive | – |
| O=C1CCC(C(=O)OCC(=O)Nc2ccc(OC(F)F)cc2)=NN1 | inactive | – |
| CCN(CC)CCC(c1ccc2c(c1)OCO2)c1c(OC)cc(OC)c2c(-c3ccccc3)cc(=O)oc12 (configuration not stated) | inactive | – |
| CN1CCN(c2nc(Nc3ccc(O)cc3)nc3ccccc23)CC1 | inactive | – |
| NC(N)=Nc1nc(-c2ccccc2)c2cc(Cl)ccc2n1 | inactive | – |
| CCCCCCCCCCOC(=O)Cn1c(COc2ccc(C)cc2)[n+](C)c2ccccc21 | inactive | – |
| Cc1cc2oc3ccc(NCCC4CCCN4C)cc3c(=O)c2cc1C (configuration not stated) | inactive | – |
| CC(=O)c1cccc(-c2cnc3c(NC=O)cc(-c4ccc(N5CCN(C)CC5)cc4)cn23)c1 | inactive | – |
| Cc1ccc2c(c1)C1CN(C)CCC1N2S(=O)(=O)c1ccc(Oc2ccc([N+](=O)[O-])cc2)cc1 (configuration not stated) | inactive | – |
| C=Cn1cc[n+](CC(=O)c2ccc(OC)c(OC)c2)c1 | inactive | – |
| COc1ccc2[nH]c3c(C)c4cc[n+](C)cc4c(C)c3c2c1 | – | 4.3 µM (active) |
| CCN(CC)CCOc1ccc2c(c1)C(=NNC(=O)c1ccccn1)c1cc(OCCN(CC)CC)ccc1-2 | – | 4.27 µM (active) |

From PubChem BioAssay AID652128 (Broad Institute, 2013)
